Source: PubChem (National Center for Advancing Translational Sciences (NCATS))
An excerpt weighted towards active compounds, which were near 7.3% of everything screened.
HEK293 tox – HEK 293 cell cytotoxicity | HEK 293 viability, ATP luminescence (CellTiter-Glo), 48-72 h | Potency, µM (doses to about 115 µM), actives largely listed as inhibitors | actives 6.6% (n = 94,000) | AID 1345083; further: nearly all actives have a fitted effect of over 60% in size
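HEK 293 cells at 250 cells/well were exposed to compounds by pintool transfer for 48 or 72 hr at 37 degree Celsius, 5% CO2. Viability was read as ATP-coupled luminescence with CellTiter-Glo after 10 min at room temperature.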
IP6K1 inh – blocks human inositol hexakisphosphate kinase 1; actives 0.81% (n = 140,000); activity change, % (series mostly up to about 58 µM); AID 1645851; IP6K1 kinase, ADP-Glo luminescence, 2 h; stronger effect = lower value; in the data active means activity change below about -25%
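ADP-Glo luminescence measures ADP made by human IP6K1 during a 2 h RT reaction with ATP/IP6 (mix at 1.3 mM/130 uM); top library doses 57.5 and 19.1 uM final.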
HEK293 viab – reduces viability of HEK-293 SNCA reporter cells; actives 0.12% (n = 150,000); AID 1671193; HEK-293-SNCA-luc viability, GF-AFC fluorescence, 24 h; Potency, µM (highest dose often 57.1 µM), usual class: cytotoxic; further: nearly all actives have a fitted effect of over 30% in size
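Cytotoxicity counterscreen: after 24 h compound treatment of genome-edited SNCA-luciferase HEK-293 cells, live-cell protease substrate GF-AFC read by fluorescence after 30 min; activity scaled between DMSO (0%) and medium-only (-100%), curves Hill-fitted.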
SNCA expr inh – SNCA gene expression inhibition | HEK-293 SNCA-luciferase knock-in, luminescence, 24 h | Potency, µM (titrated, usually from 57.2 µM), usual class: inhibitors | actives 0.17% (n = 140,000); further: nearly all actives have a fitted effect of over 45% in size
FLuc inh-1 – inhibitors of firefly (Photinus pyralis) luciferase; purified P. pyralis luciferase, luminescence, biochemical; Potency, µM (titrated, usually from 115 µM), actives largely listed as inhibitors; actives 2.5% (n = 76,000); AID 1347043; further: nearly all actives have a fitted effect of over 65% in size
Target sequence (P08659 whole entry, looked up): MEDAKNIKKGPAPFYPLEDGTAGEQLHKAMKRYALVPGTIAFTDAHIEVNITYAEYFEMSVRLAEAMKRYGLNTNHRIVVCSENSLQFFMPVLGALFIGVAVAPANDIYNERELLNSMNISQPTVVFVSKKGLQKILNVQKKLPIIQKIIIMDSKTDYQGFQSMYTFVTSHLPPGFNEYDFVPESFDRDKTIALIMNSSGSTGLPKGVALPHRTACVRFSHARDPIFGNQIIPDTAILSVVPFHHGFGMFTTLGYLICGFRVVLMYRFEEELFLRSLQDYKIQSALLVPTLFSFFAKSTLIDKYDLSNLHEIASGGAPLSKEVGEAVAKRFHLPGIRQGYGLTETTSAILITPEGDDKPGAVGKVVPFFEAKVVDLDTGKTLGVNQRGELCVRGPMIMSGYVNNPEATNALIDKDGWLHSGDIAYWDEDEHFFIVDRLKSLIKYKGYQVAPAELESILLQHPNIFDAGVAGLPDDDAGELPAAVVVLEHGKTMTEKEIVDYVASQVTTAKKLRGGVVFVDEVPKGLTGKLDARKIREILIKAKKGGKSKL
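Cell-free enzyme assay, 10nM P. pyralis luciferase, luciferin and ATP each at 10uM. Inhibition profiled over a 6-point titration, read as luminescence.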
3T3 cytotox – cytotoxic compounds in NIH 3T3 cells. NIH 3T3 viability, CellTiter-Glo ATP luminescence, 48-72 h. Potency, µM (top dose mostly 96.7 µM), usual class: inhibitors. actives 4.3% (n = 94,000). AID 1345082; further: nearly all actives have a fitted effect of over 55% in size
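Cytotoxicity was measured by CellTiter-Glo ATP luminescence after 48 or 72 h compound exposure at 37 °C. Mouse NIH 3T3 fibroblasts were seeded at 400 cells/well and dosed by 23 nL pin transfer.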
FLuc SDR no ATP – firefly luciferase binding stabilization, ATP absent; shares compounds with FLuc inh-1; Purified FLuc-C-HiBiT, Nano-Glo HiBiT luminescence, no ATP; Potency, µM (series often up to 32.7 µM), actives largely listed as activators; actives 7.8% (n = 1,300); further: nearly all actives have a fitted effect of over 55% in size
FLuc SDR ATP – binders stabilizing firefly luciferase, plus ATP; actives 8.7% (n = 1,300); purified FLuc-C-HiBiT + ATP, HiBiT complementation luminescence; AID 1963319; shares compounds with FLuc inh-1; Potency, µM (titrated, usually from 32.7 µM), usual class: activators;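 further: signal reports ligand binding via conformational change of the enzyme rather than luciferase catalysis; nearly all actives have a fitted effect of over 55% in size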
FLuc inh-2 – firefly luciferase enzyme inhibition | Potency, µM (highest dose often 32.7 µM), most hits filed as inhibitors | purified FLuc-C-HiBiT enzyme, luciferin luminescence | actives 42% (n = 1,300) | shares compounds with FLuc inh-1 | AID 1963320; further: nearly all actives have a fitted effect of over 70% in size
Hits are given with their value; [ ] = remark or other dose. Unless noted, the call rests on the fitted dose curve; in most records, active means well fitted curve in the direction sought with a large enough effect; inconclusive means small, poorly fitted or top-dose-only effect, or another doubt; inactive means no such curve, though single readings can be large; an effect the other way counts as inactive or inconclusive.

COCCNc1ncc(-c2cccc(NC(C)=O)c2)c2c1OCC2 was read as HEK293 tox inconclusive, IP6K1 inh inactive, HEK293 viab inactive, SNCA expr inh inactive, FLuc inh-1 6.3µM, 3T3 cytotox inconclusive, FLuc SDR no ATP inactive, FLuc SDR ATP inconclusive and FLuc inh-2 inconclusive.
Cc1cccc(NC(=O)N2CCc3c(C(=O)NC(C)(C)C)cccc32)c1 was read as HEK293 tox inconclusive, IP6K1 inh inactive, HEK293 viab inactive, SNCA expr inh inactive, FLuc inh-1 7.1µM, 3T3 cytotox inactive, FLuc SDR no ATP inconclusive, FLuc SDR ATP inconclusive and FLuc inh-2 8.8µM.
`Cc1ccc2nc(-c3ccc(NC(=O)COc4c(C)ccc(C)c4C)cc3)sc2c1` gave IP6K1 inh inactive, HEK293 viab inactive, SNCA expr inh inactive, FLuc SDR no ATP inactive, FLuc SDR ATP inactive and FLuc inh-2 inconclusive.
COc1ccc2cc(C3CN(C(=O)CCc4n[nH]c(C)n4)CCO3)ccc2c1 (centres undefined) was read as HEK293 tox inactive, IP6K1 inh inactive, HEK293 viab inactive, SNCA expr inh inconclusive, FLuc inh-1 2.5µM, 3T3 cytotox inconclusive, FLuc SDR no ATP inconclusive, FLuc SDR ATP inconclusive and FLuc inh-2 9.9µM.
Screening Oc1ccc(Cl)cc1CN1CCOc2c(O)cc(-c3nc4ccccc4s3)cc2C1 returned FLuc SDR no ATP inactive, FLuc SDR ATP inactive and FLuc inh-2 inactive.
Screening CC(C)COc1ccc(C(=O)Nc2onc3c2CCCC3)cc1 returned IP6K1 inh inactive, HEK293 viab inactive, SNCA expr inh inactive, FLuc SDR no ATP inactive, FLuc SDR ATP inconclusive and FLuc inh-2 2µM.
For O=C(NCc1ccccc1F)c1ccc(-c2ccc(N3CCSCC3)nc2)cc1 the results were HEK293 tox inconclusive, IP6K1 inh inactive, HEK293 viab inactive, SNCA expr inh inactive, FLuc inh-1 inconclusive and 3T3 cytotox inactive.
O=C(Nc1ncc(-c2ccccc2)c2c1OCC2)c1ccccc1 was read as HEK293 tox inconclusive, IP6K1 inh inactive, HEK293 viab inactive, SNCA expr inh inactive, FLuc inh-1 5.6µM, 3T3 cytotox inconclusive, FLuc SDR no ATP inactive, FLuc SDR ATP inactive and FLuc inh-2 inconclusive.
Screening O=C(Nc1onc2c1CCCC2)c1ccccc1 returned IP6K1 inh inactive, HEK293 viab inactive, SNCA expr inh inactive, FLuc SDR no ATP inactive, FLuc SDR ATP inconclusive and FLuc inh-2 inconclusive.
`COc1cc(NC(=O)Nc2cccc(-c3ccc(N4CCOCC4)nn3)c2)cc(OC)c1` gave HEK293 tox inconclusive, IP6K1 inh inactive, HEK293 viab inconclusive, SNCA expr inh inconclusive, FLuc inh-1 0.708µM, 3T3 cytotox 31.6µM, FLuc SDR no ATP inconclusive, FLuc SDR ATP inconclusive and FLuc inh-2 1.76µM.
`O=C(Nc1cc(F)cc(F)c1)Nc1cccc(-c2ccc(N3CCOCC3)nn2)c1` gave HEK293 tox 31.6µM, IP6K1 inh inactive, HEK293 viab inconclusive, SNCA expr inh inactive, FLuc inh-1 1.26µM, 3T3 cytotox inconclusive, FLuc SDR no ATP inconclusive, FLuc SDR ATP inconclusive and FLuc inh-2 3.13µM.
CC1CCc2nc3ncn(Cc4ccc(Cl)cc4)c(=O)c3cc2C1 (centres undefined) was read as IP6K1 inh inactive, HEK293 viab inactive, SNCA expr inh inactive, FLuc SDR no ATP inactive, FLuc SDR ATP inactive and FLuc inh-2 inactive.
`CC(=O)Nc1ccc(CN2CCCC23Cc2ccccc2CN(C(=O)C(C)C)C3)cc1` (centres undefined) gave HEK293 tox inactive, IP6K1 inh inactive, HEK293 viab inactive, SNCA expr inh inactive and 3T3 cytotox inactive.
Screening CCc1ccc(NC(=O)N2CCCC(c3noc(COc4ccccc4)n3)C2)cc1 (centres undefined) returned HEK293 tox inconclusive, IP6K1 inh inactive, HEK293 viab inactive, SNCA expr inh inactive, FLuc inh-1 1.4µM, 3T3 cytotox inconclusive, FLuc SDR no ATP inconclusive, FLuc SDR ATP inconclusive and FLuc inh-2 2.8µM.
For Cc1ccc(CN2CCc3nc(C(=O)Nc4ccccc4)oc3CC2)cc1 the results were HEK293 tox inconclusive, IP6K1 inh inactive, HEK293 viab inactive, SNCA expr inh inactive, FLuc inh-1 5µM, 3T3 cytotox inconclusive, FLuc SDR no ATP inactive, FLuc SDR ATP inactive and FLuc inh-2 inconclusive.
FC(F)(F)c1cc(-c2nc3ccccc3s2)cc(C(F)(F)F)c1 was read as FLuc SDR no ATP inactive, FLuc SDR ATP inactive and FLuc inh-2 inconclusive.
`Cn1cc(CN2CCc3nc(C(=O)Nc4ccccc4)oc3CC2)cn1` gave FLuc SDR no ATP inactive, FLuc SDR ATP inactive and FLuc inh-2 inconclusive.
`Cc1c(-c2ccccc2)[nH]c2c(CNC(=O)CN3C(=O)CNC3=O)cc(Cl)cc12` gave HEK293 tox inconclusive, IP6K1 inh inactive, HEK293 viab inactive, SNCA expr inh inactive, FLuc inh-1 10µM and 3T3 cytotox inconclusive.
CSc1ccc(-c2cccc(CN3CCC(NC(C)=O)CC3)c2)cc1 was read as HEK293 tox inconclusive, IP6K1 inh inactive and 3T3 cytotox inconclusive.
For CCOc1ccccc1CN1CCC2(CCN(C(=O)c3ccccc3Cl)CC2)Oc2ccccc21 the results were HEK293 tox inconclusive, IP6K1 inh inactive, HEK293 viab inactive, SNCA expr inh inactive, FLuc inh-1 inactive and 3T3 cytotox inconclusive.
O=C(NCCn1ccn2nc(-c3ccc(F)cc3)cc2c1=O)c1cccs1 was read as HEK293 tox inactive, IP6K1 inh inactive, HEK293 viab inactive, SNCA expr inh inactive, FLuc inh-1 inconclusive and 3T3 cytotox inactive.
Screening COCCNC(=O)[C@@H](C)C1CC[C@@]2(C)Cc3sc(CSc4ccccc4)nc3[C@@H](C)[C@@H]2[C@H]1O (some centres undefined) returned HEK293 tox inconclusive, IP6K1 inh inactive, HEK293 viab inactive, SNCA expr inh inactive, FLuc inh-1 7.08µM, 3T3 cytotox inconclusive, FLuc SDR no ATP inactive, FLuc SDR ATP inconclusive and FLuc inh-2 inconclusive.
